This passage reports inhibition results from PubChem BioAssay AID1566 (Sanford-Burnham Center for Chemical Genomics, 2009).

“And” between values parts separate entries of the source, which are not always exact repeats. Equal values may be shown once. About 1,800 (0.62%) of roughly 290,000 compounds were called active. Many of the other results were omitted from the sample, so actives are more common in it than they were. Unmarked numbers belong to inactive results. Cut-off read from the data, not from the text of the source: active = inhibition above about 50%; inactive = the rest.

The assay can be described thus: NOD2 signaling inhibitors, cell-based, luminescence, uHTS, HEK293 (AID 1566). The conditions noted are these: HEK293 NOD2/NF-kB luciferase reporter, at 4 µM, stronger effect = higher value. (In general: In a reporter assay the amount or activity of a reporter protein is the signal.)
Broadly, the inhibition is the relative decrease from the control value, in per cent. As for `Cc1cccc(NS(=O)(=O)c2ccc(C(=O)NCCCN3CCOCC3)cc2)c1C`, the inhibition is 14.9%.
For the molecule `COCc1cc(Sc2ccc(OC)cc2)nc(-c2ccccc2)n1`, the inhibition was 18.2%.
The result for `Cc1c(CCC(=O)O)c(=O)oc2c(C)c3occ(-c4ccc(Br)cc4)c3cc12` reads 41%.
As for `COc1ccc(C(=O)Nc2sc3c(c2C(=O)O)CC(C)(C)OC3)cc1`, the inhibition is 8.8%.
As to `CC(=O)c1cccc(NCC(=O)c2ccc(C)c([N+](=O)[O-])c2)c1`, the inhibition is 15.7%.
For `Clc1ccc(/C=C/c2nc(Cl)c(-c3ccc(Cl)cc3)c(Cl)n2)cc1`, the inhibition was 15.1%.
The result for `O=C(CC(Nc1ccc(Cl)cc1)C(=O)O)c1ccccc1` (configuration not stated) reads 20.4%; that for `CC1(C)CC(=O)C=C(NCc2cccs2)C1`, 1.3%; that for `Cc1ccc(Oc2nc3ccccn3c(=O)c2/C=C(\C#N)C(=O)NC2CCS(=O)(=O)C2)c(C)c1` (configuration not stated), 0.4%.
The result for `O=C(CN1CCc2ccccc2C1)Nc1cc(S(=O)(=O)N2CCOCC2)ccc1N1CCOCC1` reads -2.4%.
As for `O=C(CN1C(=O)c2ccccc2S1(=O)=O)c1ccccc1`, the figure is 52.5% (active); as for `COc1ccc(NC(=O)CN(c2ccc([N+](=O)[O-])cc2)S(=O)(=O)c2ccccc2)cc1`, -17.8%; as for `N#CC(=C=[N-])c1nc2ccccc2nc1-[n+]1cccc(NC(=O)c2cccs2)c1`, 10%.
Regarding `O=C(O)CN1C(=O)C2C3CC(C2C1=O)C1C(c2ccc(Cl)cc2)c2sc(=O)[nH]c2SC31` (configuration not stated), the inhibition was 3.8%.
The result for `O=[N+]([O-])c1ccc(Sc2cccc[n+]2[O-])c2nonc12` reads 93% (active).
The result for `CC1CCc2c(sc(NC(=O)c3ccco3)c2C(=O)O)C1` (configuration not stated) reads 36.1%; that for `CC(C)(C)c1cc(-c2n[nH]c(=S)n2-c2ccc(Cl)cc2)n[nH]1`, 6.2%.
The result for `Nn1cnnc1SCC(=O)Nc1ccc(C2CCCCC2)cc1` reads -14.6%.
Turning to `CC(OC(=O)Cc1ccc(Cl)cc1)C(=O)NCCC1=CCCCC1` (configuration not stated), the inhibition is 17.9%.
For the molecule `Cc1ccc(C(=O)c2cnc3ccccc3c2-c2ccccc2)cc1`, the inhibition is 50.7% (active).
As for `CCOCC(=O)Nc1cccc(Br)c1`, the figure is -5.5%.
The result for `Cn1[nH]c(=O)c(Cl)c(Cl)c1=O` reads 10.7%.
As for `CCCCCC(=O)N/N=C/c1ccc([N+](=O)[O-])o1`, the figure is 28.5%; as for `COc1cc(OC)c(OC)cc1CN1CCN(Cc2ccc(C(F)(F)F)cc2)CC1`, 5.4%; as for `C=CCN(c1ccc(C(=O)Nc2ccc(NC(C)=O)cc2)cc1)S(C)(=O)=O`, 15.2%.
On to `COCCN=C1NN=C(c2cc(C)n(CC3CCCO3)c2C)CS1` (configuration not stated), for which the inhibition was 19.4%.
The result for `CN(C)C(=O)C(OC(=O)c1ccc2ccccc2n1)c1ccccc1` (configuration not stated) reads -9.4%; that for `O=C(OCCCN1CCOCC1)c1ccc(O)c(O)c1`, 11.1%.
For `Cc1[nH]nc(N)c1-c1ccc(Cl)cc1`, the inhibition is 14.7%.
As for `CCOC(=O)c1ccc(CC(=O)c2ccc(O)cc2O)o1`, the figure is 67.3% (active); as for `Cc1cc(OCC(=O)Nc2ccncc2)ccc1Cl`, 39.6%; as for `Cc1ccc(C(C#N)c2ccc3c(C(F)(F)F)cc(C(F)(F)F)nc3n2)cc1` (configuration not stated), 19.1%.
As for `Cc1ccccc1-n1c(C)cc(/C=N/Nc2ccc([N+](=O)[O-])cn2)c1C`, the figure is -29.9%; as for `CCOc1ccccc1NC(=O)CCc1nnc2ccc(N3CCC4(CC3)OCCO4)nn12`, -11.6%.
For `O=C(Nc1ccc2c(c1)OCO2)C1CCN(Cc2cc3c(cc2O)OCO3)CC1`, the inhibition was 1.5%.
The result for `COC(=O)c1ccc(OCC2c3cc(OC)c(OC)cc3CCN2C(C)=O)cc1` (configuration not stated) reads 6.9%.
As for `Cc1ccc(C)c(S(=O)(=O)N2CCCOC2CNC(=O)C(=O)NCc2ccncc2)c1` (configuration not stated), the figure is 11.8%.
Take `c1ccc2c(c1)SCc1nnc(-c3ccncc3)n1-2`: the inhibition was 5.9%.
As for `Cc1cccc(C(=O)Nc2nnc(S(=O)(=O)N3CCC(C)CC3)s2)c1`, the figure is -3.6%.
As for `O=c1c2ccccc2cnn1-c1nc2ccccc2[nH]1`, the figure is 87.6% (active); as for `CN1C(=O)/C(=C/c2ccccc2F)Sc2ccc(C(=O)NCC3CCCO3)cc21` (configuration not stated), 17%.
As for `Cc1c(/C(O)=C2/C(=O)C(=O)N(CCN3CCOCC3)C2c2ccccn2)cnn1-c1ccccc1` (configuration not stated), the figure is 56.8% (active).
As for `COc1ccccc1OCCCOc1ccc(/C=C2\SC(=O)NC2=O)cc1OC`, the inhibition is 32%.
As for `COc1cccc(-c2nc(-c3ccccn3)no2)c1`, the figure is -16.1%.
As for `CCN1CCN(c2ccc(NC(=O)COc3ccc([N+](=O)[O-])cc3)cc2)CC1`, the figure is -32.4%; as for `CN1C(=O)/C(=C/c2ccc(OCc3ccc(C(=O)O)cc3)c(Cl)c2)NC1=S`, 33.9%.
As for `O=C(Nc1ccc(N2CCCCC2)cc1)c1ccccn1`, the figure is 69.8% (active).
As to `Cc1ccc(OCc2cc(C(=O)N3CCN(C)C[C@@H]3c3ccccc3)no2)cc1C`, the inhibition was -27.5%.
`Cc1nc(C)c(C(=O)N/N=C/c2cc(Br)ccc2O)s1`: the inhibition is 50.9% (active).
As for `OCCN(CCO)CC(O)COc1ccc(Br)cc1` (configuration not stated), the figure is 19% and 15.4%.
The result for `C#CCOc1c(Cl)cc(/C=C2/C(=O)ON=C2C)cc1OC` reads 6.6%; that for `CCCCOC(=O)C1=C(C)NC(=O)NC1c1ccc([N+](=O)[O-])s1` (configuration not stated), 17.4%.
As for `Cc1cc(-c2nnc(SCC(=O)c3ccc(Cl)cc3)o2)no1`, the figure is 1.2%.
For `COc1ccc(-c2nc3ccccc3s2)cc1`, the inhibition was -217%.
The result for `Cc1ccc(-n2nc(C)c3c(=O)[nH]c(C(F)(F)F)nc32)cc1` reads 32.3%.
For `C=CCn1c(C)cc(C2=NNC(=NCC)SC2)c1C`, the inhibition is 92.6% (active).
Consider `O=S(=O)(Nc1cc(Sc2cccc3cccnc23)c(O)c2ccccc12)c1ccccc1`, for which the inhibition is 95.9% (active).
As for `FC(F)(F)c1ccc(N2CCN(c3cc(-c4ccccc4)nc4ncnn34)CC2)nc1`, the figure is 52% (active); as for `COc1cc(/C=C/C(=O)OCC(=O)NC2CC2)cc(S(=O)(=O)N2CCc3ccccc32)c1OC`, 15%.
As for `Cc1cccc(NC(=O)C(Cc2ccccc2)n2cccc2)c1` (configuration not stated), the figure is 9.8%; as for `O=S(=O)(c1ccccc1)N1CCC(O)(CSc2ccc(Cl)cc2)CC1`, 56.9% (active).
As for `Cc1cccc(Cn2c(O)c(N=NC(=S)Nc3ccccc3F)c3ccccc32)c1`, the inhibition is 18.9%.
The result for `CCn1c(=O)c(C(=O)Nc2cnccn2)c(O)c2ccccc21` reads 18.7%.
The result for `CC1CCN(S(=O)(=O)c2ccc(S(=O)(=O)N3CCCC3)cc2)CC1` reads -1.3%; that for `Nc1ccc(-c2nc3c(Cl)cc(N)cc3[nH]2)cc1`, 55.1% (active).
The result for `CCOc1ccc(N=C2NC(=O)S/C2=C\c2ccc(Cl)cc2)cc1` reads -11%; that for `Cc1oc(-c2ccccc2Cl)nc1CN1CCCC1c1ccc(F)cc1` (configuration not stated), 0.4%.
